# Values without a mark were called inactive. Active and inactive are the calls of the source. Calls follow the shape of the dose curve; as a rule, active = well fitted curve in the direction sought with a large enough effect in the repeat runs; inconclusive = weak or mixed curves; inactive = flat fitted curve, though single readings scatter.
# Test: qHTS assay to test for compound auto fluorescence at 535 nm (green) in HEK293 cell free culture (AID 720682)
# Conditions: cell-free medium, green autofluorescence 485/535 nm, active compounds read high; series mostly up to 91.3 µM; activity change: at the top concentration
# In short: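 DMEM + 10% FBS, cell-free; cpd or DMSO pinned in; Ex485/Em535 read; output as fluorescein-equivalent signal.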
# % is scaled to controls: 0 for no effect and ±100 for the full control effect.
Structure (SMILES),activity change,outcome
CCCCc1ccc(O)cc1,-0.0062%,
O=NN1CCCCC1,-0.0045%,
CC(=O)[C@H]1CC[C@H]2[C@@H]3CC[C@H]4C[C@H](O)CC[C@]4(C)[C@H]3C(=O)C[C@]12C,0.0344% [at 46 µM],
O=NN1CCN(N=O)CC1,0.0768%,
ClCCOCOCCCl,-0.0751% [at 95.7 µM],
COc1cccc2c1cc([N+](=O)[O-])c1c(C(=O)O)cc3c(c12)OCO3,-0.232%,
N#CCBr,-0.0074% [at 95.7 µM],
C[C@H]1CCC[C@H](O)CCCCCc2cc(O)cc(O)c2C(=O)O1,,inactive
CC1=C(C(=O)Nc2ccccc2)S(=O)(=O)CCO1,0.0055%,
CC(C)CC(N(C)C)C1(c2ccc(Cl)cc2)CCC1 (configuration not stated),-0.0081% [at 46 µM],
CC(=O)C(Cl)Cl,-0.054% [at 95.7 µM],
CC(COc1ccc(Oc2ccccc2)cc1)Oc1ccccn1 (configuration not stated),0.082%,
CC(C)[N+](=O)[O-],0.1%,
CCOP(=S)(OCC)Oc1nc(Cl)n(C(C)C)n1,-0.0011%,
COc1ccc2c(c1OC)CN1CCc3cc4c(cc3C1C2)OCO4 (configuration not stated),-0.0423% [at 18.6 µM],
CCNc1nc(NC(C)C)nc(OC)n1,-0.029%,
COC(=O)c1ccccc1S(=O)(=O)NC(=O)N(C)c1nc(C)nc(OC)n1,0.0097% [at 95.7 µM],
C=CCC1=C(C)[C@@H](OC(=O)[C@@H]2[C@@H](C=C(C)C)C2(C)C)CC1=O,0.248%,

Structure (SMILES),activity change,outcome
CCCCOC(=O)c1ccccc1N,-0.0295%,
[As]#[In],-0.0794%,
CN1CCC(O)(c2ccc(F)cc2)C(C(=O)c2ccc(F)cc2)C1 (configuration not stated),0.101% [at 46 µM],
CCCCOP(=O)(O)OCCCC,-0.0188%,
O=C(NCO)NCO,0.014% [at 95.7 µM],
CCS(=O)(=O)CCSP(=O)(OC)OC,0.0752%,
CNC(=O)O/N=C(\C)SC,-0.0318%,
CSc1nc(N=[N+]=[N-])nc(NC(C)C)n1,-0.0268%,
O=C(CCN1CC1)OCC(CO)(COC(=O)CCN1CC1)COC(=O)CCN1CC1,-0.0433%,
[O]=[Cd],,inactive
CCCSC(=O)Cl,-0.0147%,
CCS(=O)(=O)C(C)(C)S(=O)(=O)CC,0.055% [at 46 µM],
Nc1n[nH]c(N)n1,0.0515% [at 95.7 µM],
CCC/C(=N\OCC)C1=C(O)CC(CC(C)SCC)CC1=O (configuration not stated),0.0717%,
O=[N+]([O-])c1cccc2c([N+](=O)[O-])cccc12,0.0381%,
CC1=NNC(=O)N(/N=C/c2cccnc2)C1,0.126%,
CCCCN(CCCCO)N=O,-0.0096%,

# Test: qHTS assay to test for compound auto fluorescence at 590 nm (red) in HEK293 cell free culture (AID 720683)
# Conditions: cell-free medium autofluorescence, Ex540/Em590 red; series mostly up to 91.3 µM; fluorescence, % of fluorescent control: at the top concentration
# In short: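 Cell-free wells of DMEM with 10% FBS received compound, and intrinsic fluorescence was read at excitation/emission 540/590 nm. Values expressed as equivalence to Rose Bengal sodium.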
Structure (SMILES),"fluorescence, % of fluorescent control",outcome
CCCCc1ccc(O)cc1,0.0234%,
O=NN1CCCCC1,-0.0814%,
CC(=O)[C@H]1CC[C@H]2[C@@H]3CC[C@H]4C[C@H](O)CC[C@]4(C)[C@H]3C(=O)C[C@]12C,-0.279% [at 46 µM],
O=NN1CCN(N=O)CC1,0.279%,
ClCCOCOCCCl,-0.012% [at 95.7 µM],
COc1cccc2c1cc([N+](=O)[O-])c1c(C(=O)O)cc3c(c12)OCO3,0.0764%,
N#CCBr,0.116% [at 95.7 µM],
C[C@H]1CCC[C@H](O)CCCCCc2cc(O)cc(O)c2C(=O)O1,,inactive
CC1=C(C(=O)Nc2ccccc2)S(=O)(=O)CCO1,-0.0106%,
CC(C)CC(N(C)C)C1(c2ccc(Cl)cc2)CCC1 (configuration not stated),0.0079% [at 46 µM],
CC(=O)C(Cl)Cl,0.299% [at 95.7 µM],
CC(COc1ccc(Oc2ccccc2)cc1)Oc1ccccn1 (configuration not stated),0.0498%,
CC(C)[N+](=O)[O-],-0.56%,
CCOP(=S)(OCC)Oc1nc(Cl)n(C(C)C)n1,0.0241%,
COc1ccc2c(c1OC)CN1CCc3cc4c(cc3C1C2)OCO4 (configuration not stated),0.155% [at 18.6 µM],
CCNc1nc(NC(C)C)nc(OC)n1,0.072%,
COC(=O)c1ccccc1S(=O)(=O)NC(=O)N(C)c1nc(C)nc(OC)n1,-0.0143% [at 95.7 µM],
C=CCC1=C(C)[C@@H](OC(=O)[C@@H]2[C@@H](C=C(C)C)C2(C)C)CC1=O,0.0629%,

Structure (SMILES),"fluorescence, % of fluorescent control",outcome
CCCCOC(=O)c1ccccc1N,0.0015%,
[As]#[In],-0.447%,
CN1CCC(O)(c2ccc(F)cc2)C(C(=O)c2ccc(F)cc2)C1 (configuration not stated),-0.131% [at 46 µM],
CCCCOP(=O)(O)OCCCC,-0.16%,
O=C(NCO)NCO,0.0495% [at 95.7 µM],
CCS(=O)(=O)CCSP(=O)(OC)OC,-0.31%,
CNC(=O)O/N=C(\C)SC,0.238%,
CSc1nc(N=[N+]=[N-])nc(NC(C)C)n1,0.301%,
O=C(CCN1CC1)OCC(CO)(COC(=O)CCN1CC1)COC(=O)CCN1CC1,-0.15%,
[O]=[Cd],,inactive
CCCSC(=O)Cl,-0.0159%,
CCS(=O)(=O)C(C)(C)S(=O)(=O)CC,-0.262% [at 46 µM],
Nc1n[nH]c(N)n1,-0.0976% [at 95.7 µM],
CCC/C(=N\OCC)C1=C(O)CC(CC(C)SCC)CC1=O (configuration not stated),-0.072%,
O=[N+]([O-])c1cccc2c([N+](=O)[O-])cccc12,-0.347%,
CC1=NNC(=O)N(/N=C/c2cccnc2)C1,-0.0788%,
CCCCN(CCCCO)N=O,0.0125%,

# Test: qHTS assay to test for compound auto fluorescence at 590 nm (red) in HepG2 cell free culture (AID 720684)
# Conditions: cell-free medium autofluorescence, red 540/590 nm; series mostly up to 91.3 µM; fluorescence, % of Rose Bengal: at the top concentration
# In short: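 Auto fluorescence equivalency versus Rose Bengal sodium, red channel Ex/Em 540/590 nm; compounds in cell-free MEM/10% FBS; DMSO vehicle control.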
Structure (SMILES),"fluorescence, % of Rose Bengal",outcome
CCCCc1ccc(O)cc1,0.116%,
O=NN1CCCCC1,0.0537%,
CC(=O)[C@H]1CC[C@H]2[C@@H]3CC[C@H]4C[C@H](O)CC[C@]4(C)[C@H]3C(=O)C[C@]12C,0.113% [at 46 µM],
ClCCOCOCCCl,0.0322% [at 95.7 µM],
COc1cccc2c1cc([N+](=O)[O-])c1c(C(=O)O)cc3c(c12)OCO3,0.0153%,
N#CCBr,-0.118% [at 95.7 µM],
C[C@H]1CCC[C@H](O)CCCCCc2cc(O)cc(O)c2C(=O)O1,,inactive
CC1=C(C(=O)Nc2ccccc2)S(=O)(=O)CCO1,-0.0455%,
CC(C)CC(N(C)C)C1(c2ccc(Cl)cc2)CCC1 (configuration not stated),-0.261% [at 46 µM],
CC(=O)C(Cl)Cl,-0.175% [at 95.7 µM],
CC(C)[N+](=O)[O-],0.0013%,
COc1ccc2c(c1OC)CN1CCc3cc4c(cc3C1C2)OCO4 (configuration not stated),-0.268% [at 18.6 µM],
COC(=O)c1ccccc1S(=O)(=O)NC(=O)N(C)c1nc(C)nc(OC)n1,0.0249% [at 95.7 µM],
CCCCOC(=O)c1ccccc1N,-0.0322%,
[As]#[In],0.0587%,
CCCCOP(=O)(O)OCCCC,0.0769%,
O=C(NCO)NCO,-0.0216% [at 95.7 µM],
CCS(=O)(=O)CCSP(=O)(OC)OC,-0.319%,
CNC(=O)O/N=C(\C)SC,0.0472%,
O=C(CCN1CC1)OCC(CO)(COC(=O)CCN1CC1)COC(=O)CCN1CC1,-0.181%,
Nc1n[nH]c(N)n1,-0.0491% [at 95.7 µM],
CC1=NNC(=O)N(/N=C/c2cccnc2)C1,0.388%,

# From PubChem BioAssay (Tox21)
